ChEMBL document CHEMBL1201862, “PubChem BioAssay data set” (2004)
The campaign covered roughly 57,000 […]. About 2,300 (4%) were called active. No stated cut-off is given here; in the data, active = GI50 up to about 1.1 µM and inactive = higher. Not all results are given here. Measured potencies and affinities stand elsewhere.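 Growth conditions: 96-well plates. Treatment: test compound, 48 hours, 5 concentrations. Analysis: linear interpolation between bracketing concentrations; unreached endpoints set to highest concentration. Here, GI50 denotes the concentration required for 50% inhibition of growth.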

What follows are substances tested on SK-MEL-28 (assay: NCI tumour cell line growth inhibition, 48 h).

Substance	GI50 [µM]
[Bis(aminomethyl)diethylsilane]tetrachloroplatinum(IV), CHEMBL2146203	1.72
CISPLATIN, CHEMBL11359	4.43
[Bis(aminomethyl)tetramethylenesilane]dichloropaltinum(II), CHEMBL2146205	20.3
[Bis(aminomethyl)pentamethylenesilane]dichloropaltinum(II), CHEMBL2146202	3.85
[Bis(aminomethyl)ethylmethylsilane]tetrachloroplatinum(IV), CHEMBL2146192	2.76
[Bis(aminomethyl)pentamethylenesilane]tetrachloropaltinum(IV), CHEMBL2146204	1.23
cis-Bis[[(trimethylsilyl)methyl]amino]tetrachloroplatinum(IV), CHEMBL2146191	2.86
[Bis(aminomethyl)dimethylsilane]tetrachloroplatinum(IV), CHEMBL2146190	10.2
[Bis(aminomethyl)tetramethylenesilane]tetrachloropaltinum(IV), CHEMBL2146189	2.85
mu-(1,7-nanodiamine-N,N')bis-(cis-aminedichloroplatimum (II)), CHEMBL2146215	10.2
[Bis(aminomethyl)dimethylsilane]dichloroplatinum (II), CHEMBL2146201	21.6
